Assay results taken from PubChem BioAssay (EPA / NIEHS).
Where “and” joins values, the source holds several entries; their conditions need not be identical. Equal values may be shown once. Records with an inconclusive call do not appear. Calls of active or inactive are those of the source. The calls were made as follows, unless noted: active = hit-call score of the fitted dose curve at least 0.9, where 1 is the maximum; inactive = score below 0.9.

Legend:
[1] = ATG_PXRE_CIS: Attagene CIS-FACTORIAL HepG2 Assay for human Pregnane X Receptor Element (PXRE) (AID 2282957); details: HepG2 Attagene CIS-FACTORIAL PXRE reporter, mRNA; actives raise or lower the signal
Outline: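 Read-out: fluorescence of reporter-specific RT-PCR products resolved by capillary electrophoresis, fitted bidirectionally relative to DMSO. Human HepG2 liver cells carried transfected cis-promoter reporter units and were exposed to chemicals for 24 h.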

[2] = ATG_PPRE_CIS: Attagene CIS-FACTORIAL HepG2 Assay for human Peroxisome Proliferator-activated Response Element (PPRE) (AID 2282958); details: HepG2 PPRE cis-element reporter, Attagene transcription factor profiling; actives raise or lower the signal
Outline: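 Cells are first transfected transiently with the multiplexed reporter library, then dosed for 24 h. Total RNA is reverse-transcribed, amplified, fluorescently end-labeled and HpaI-cut before capillary electrophoresis; activity is fitted bidirectionally against DMSO controls.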

[3] = ATG_RORE_CIS: Attagene CIS-FACTORIAL HepG2 Assay for human RAR-related Orphan Receptor Element (RORE) (AID 2282959); details: HepG2 Attagene cis-factorial RORE reporter, mRNA; actives raise or lower the signal
Outline: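 Cells were HepG2 carrying transfected cis-regulated reporter constructs, dosed for 24 hours. Total RNA was reverse-transcribed and reporter cDNA amplified, fluorescently labeled and sized by capillary electrophoresis. Activity was fitted bidirectionally relative to DMSO.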

[4] = ATG_Sox_CIS: Attagene CIS-FACTORIAL HepG2 Assay for human SRY-box transcription factor (SOX) (AID 2282960); details: HepG2 Attagene cis-factorial SOX reporter, mRNA; actives raise or lower the signal
Outline: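 Transient MRTU transfection of HepG2; 24 h compound incubation; TriZol RNA, oligo(dT) RT, PCR, 6-FAM primer extension, HpaI cut, CE. Bidirectional fit, DMSO = baseline.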

[5] = target: Transcription factor Sp1 (Homo sapiens) (UniProt P08047); test: ATG_Sp1_CIS: Attagene CIS-FACTORIAL HepG2 Assay for human Specificity Protein 1 (Sp1) (AID 2282961); details: HepG2 Sp1 cis-reporter transcription, actives raise or lower the signal
Sequence of Transcription factor Sp1 (Homo sapiens) (P08047 whole entry, looked up): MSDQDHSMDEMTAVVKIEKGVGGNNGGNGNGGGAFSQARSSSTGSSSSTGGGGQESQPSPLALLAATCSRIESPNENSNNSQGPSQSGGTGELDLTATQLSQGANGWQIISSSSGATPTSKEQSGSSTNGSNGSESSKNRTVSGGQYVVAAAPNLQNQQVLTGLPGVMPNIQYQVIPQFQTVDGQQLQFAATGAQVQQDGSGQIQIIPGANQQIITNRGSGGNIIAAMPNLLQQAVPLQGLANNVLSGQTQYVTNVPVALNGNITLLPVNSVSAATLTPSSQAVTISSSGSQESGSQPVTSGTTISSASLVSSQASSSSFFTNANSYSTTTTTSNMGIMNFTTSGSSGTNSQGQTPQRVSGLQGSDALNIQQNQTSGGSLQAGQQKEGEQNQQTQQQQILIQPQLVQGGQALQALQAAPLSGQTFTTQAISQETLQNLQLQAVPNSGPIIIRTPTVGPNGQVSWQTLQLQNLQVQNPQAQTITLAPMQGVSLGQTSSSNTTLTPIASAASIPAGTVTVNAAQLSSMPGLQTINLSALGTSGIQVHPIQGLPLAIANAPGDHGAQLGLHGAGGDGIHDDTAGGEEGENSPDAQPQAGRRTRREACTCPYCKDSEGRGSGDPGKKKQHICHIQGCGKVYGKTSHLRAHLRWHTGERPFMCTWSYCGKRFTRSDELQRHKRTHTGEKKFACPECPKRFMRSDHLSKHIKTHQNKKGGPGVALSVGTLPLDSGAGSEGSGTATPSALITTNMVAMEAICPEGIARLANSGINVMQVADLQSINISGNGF
Outline: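 Endogenous Sp1 activity was gauged in human liver HepG2 cells bearing transfected reporter units under a cis-regulating promoter. After 24 h dosing, reporter mRNA was quantified by RT-PCR with capillary electrophoresis, and activity fitted bidirectionally versus DMSO.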

[6] = ATG_SREBP_CIS: Attagene CIS-FACTORIAL HepG2 Assay for human Sterol Regulatory Element Binding (SREBP) (AID 2282962); details: HepG2 Attagene cis-factorial SREBP reporter, mRNA; actives raise or lower the signal
Outline: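 In this cis-format assay, HepG2 liver cells express reporters controlled by promoter elements responsive to native transcription factors. Exposure lasts 24 h; reporter mRNA fluorescence from capillary electrophoresis gives the signal, fitted bidirectionally against DMSO.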

[7] = target: Signal transducer and activator of transcription 3 (Homo sapiens) (UniProt P40763); test: ATG_STAT3_CIS: Attagene CIS-FACTORIAL HepG2 Assay for human Signal Transducer and Activator of Transcription 3 (STAT3) (AID 2282963); details: HepG2, Attagene cis-factorial STAT3 reporter transcription; actives raise or lower the signal
Sequence of Signal transducer and activator of transcription 3 (Homo sapiens) (P40763 whole entry, looked up): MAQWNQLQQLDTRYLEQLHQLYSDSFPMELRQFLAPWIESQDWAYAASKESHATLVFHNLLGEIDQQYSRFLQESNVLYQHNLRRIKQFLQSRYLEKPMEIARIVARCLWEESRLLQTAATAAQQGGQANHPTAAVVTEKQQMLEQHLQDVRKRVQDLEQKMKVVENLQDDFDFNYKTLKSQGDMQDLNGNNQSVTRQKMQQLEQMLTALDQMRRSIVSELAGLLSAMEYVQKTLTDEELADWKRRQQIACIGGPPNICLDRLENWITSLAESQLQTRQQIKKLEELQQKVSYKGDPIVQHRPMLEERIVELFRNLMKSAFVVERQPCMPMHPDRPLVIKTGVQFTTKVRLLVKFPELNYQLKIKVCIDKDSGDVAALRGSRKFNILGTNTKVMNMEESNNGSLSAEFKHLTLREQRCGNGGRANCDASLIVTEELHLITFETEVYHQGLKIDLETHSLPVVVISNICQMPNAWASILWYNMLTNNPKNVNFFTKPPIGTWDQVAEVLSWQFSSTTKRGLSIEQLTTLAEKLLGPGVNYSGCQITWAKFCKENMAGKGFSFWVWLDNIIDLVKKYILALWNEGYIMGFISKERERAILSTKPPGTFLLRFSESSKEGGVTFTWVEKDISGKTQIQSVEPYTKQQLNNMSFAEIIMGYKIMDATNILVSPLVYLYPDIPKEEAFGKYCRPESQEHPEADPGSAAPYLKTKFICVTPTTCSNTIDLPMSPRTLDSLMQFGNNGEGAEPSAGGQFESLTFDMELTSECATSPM
Outline: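 Cis-factorial format: endogenous transcription factors in HepG2 drive transfected reporter units. After 24 h treatment, reporter RNA was reverse-transcribed, amplified, FAM-labelled and HpaI-digested before CE analysis; activity scored in both directions against DMSO.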

[8] = ATG_TA_CIS: Attagene CIS-FACTORIAL HepG2 Assay for human TA Basal Promoter (AID 2282964); details: HepG2 Attagene CIS-factorial TA basal promoter reporter; actives raise or lower the signal
Outline: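 HepG2 cells transiently transfected with multiplexed cis-promoter reporter units, dosed 24 h. Reporter mRNA measured by RT-PCR, 6-FAM labelling, HpaI digestion and capillary electrophoresis; bidirectional fit versus DMSO baseline, serving as background control.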

[9] = ATG_TCF_b_cat_CIS: Attagene CIS-FACTORIAL HepG2 Assay for human T-Cell-Factor with beta-catenin (TCF/b-cat) (AID 2282965); details: HepG2 TCF/beta-catenin cis-reporter transcription, actives raise or lower the signal
Outline: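 Measured: reporter mRNA in HepG2 transiently transfected with cis-promoter reporter units, 24 h after chemical addition. Fitting was bidirectional, DMSO as negative control.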

[10] = ATG_TAL_CIS: Attagene CIS-FACTORIAL HepG2 Assay for human TAL Basal Promoter (AID 2282966); details: HepG2 Attagene cis-factorial TAL promoter reporter; actives raise or lower the signal;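 also: background control endpoint measuring basal TAL promoter reporter mRNA not a specific factor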
Outline: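 HepG2, transient MRTU transfection, 24 h compound exposure; RNA → oligo(dT) RT → PCR → 6-FAM primer extension → HpaI digest → CE fluorescence. Bidirectional curve fit vs DMSO. Background-control readout.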

[11] = ATG_TGFb_CIS: Attagene CIS-FACTORIAL HepG2 Assay for human Transforming Growth Factor (TGF) (AID 2282967); details: HepG2 Attagene CIS TGFb reporter, mRNA transcription; actives raise or lower the signal
Outline: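 HepG2 cells transiently transfected with cis-promoter-driven multiplexed reporter units; 24 h compound exposure. Reporter mRNA measured by RT-PCR, 6-FAM labeling, HpaI digestion and capillary electrophoresis; bidirectional fit versus DMSO baseline.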

[12] = ATG_VDRE_CIS: Attagene CIS-FACTORIAL HepG2 Assay for human Vitamin D Receptor Element (VDRE) (AID 2282968); details: HepG2 VDRE cis-reporter transcription, actives raise or lower the signal
Outline: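 Measures endogenous factor activity through cis-element-driven reporter transcripts in transiently transfected HepG2. Cells are treated 24 h; reporter mRNA is quantified by RT-PCR and capillary electrophoresis; fitting is bidirectional.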

[13] = target: Nuclear receptor subfamily 1 group I member 3 (Homo sapiens) (UniProt Q14994); test: ATG_CAR_TRANS: Attagene TRANS-FACTORIAL HepG2 Assay for human Constitutive Androstane Receptor (CAR) (AID 2282969; active = hit-call score of the fitted dose curve at least 0.9, where 1 is the maximum;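 also: activators raise reporter mRNA above DMSO so AC50 marks induction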); details: HepG2 Attagene TRANS-FACTORIAL CAR reporter
Sequence of Nuclear receptor subfamily 1 group I member 3 (Homo sapiens) (Q14994 whole entry, looked up, the tested form may be a part): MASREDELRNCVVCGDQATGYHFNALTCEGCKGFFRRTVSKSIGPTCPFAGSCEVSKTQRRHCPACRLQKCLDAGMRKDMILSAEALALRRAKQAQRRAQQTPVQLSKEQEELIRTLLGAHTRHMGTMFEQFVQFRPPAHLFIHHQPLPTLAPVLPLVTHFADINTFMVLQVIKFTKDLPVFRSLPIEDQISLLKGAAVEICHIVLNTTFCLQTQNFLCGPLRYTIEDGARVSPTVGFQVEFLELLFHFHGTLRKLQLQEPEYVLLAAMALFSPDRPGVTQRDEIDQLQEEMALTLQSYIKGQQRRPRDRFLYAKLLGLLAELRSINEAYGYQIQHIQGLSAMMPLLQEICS
Outline: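 Signal is reporter mRNA induction relative to DMSO, measured 24 h after dosing by RT-PCR with fluorescent primer extension and capillary electrophoresis. Human HepG2 liver cells carried transiently transfected chimeric NR-Gal4/GAL4-UAS reporter constructs.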

[14] = target: Steroid hormone receptor ERR1 (Homo sapiens) (UniProt P11474); test: ATG_ERRa_TRANS: Attagene TRANS-FACTORIAL HepG2 Assay for human Estrogen-Related Receptor alpha (ERRa) (AID 2282971; active = hit-call score of the fitted dose curve at least 0.9, where 1 is the maximum); details: HepG2 Attagene TRANS reporter, ERRa transactivation
Sequence of Steroid hormone receptor ERR1 (Homo sapiens) (P11474 whole entry, looked up, the tested form may be a part): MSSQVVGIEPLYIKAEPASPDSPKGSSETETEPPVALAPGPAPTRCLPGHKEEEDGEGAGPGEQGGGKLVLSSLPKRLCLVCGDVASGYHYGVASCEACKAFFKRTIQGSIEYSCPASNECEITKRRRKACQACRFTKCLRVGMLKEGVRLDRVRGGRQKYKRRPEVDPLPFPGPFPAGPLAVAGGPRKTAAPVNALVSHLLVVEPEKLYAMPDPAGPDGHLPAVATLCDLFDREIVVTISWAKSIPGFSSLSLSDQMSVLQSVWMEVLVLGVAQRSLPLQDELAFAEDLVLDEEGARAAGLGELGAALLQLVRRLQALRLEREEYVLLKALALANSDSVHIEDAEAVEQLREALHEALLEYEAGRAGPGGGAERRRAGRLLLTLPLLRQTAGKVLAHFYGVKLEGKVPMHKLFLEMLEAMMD
Outline: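 Transfected HepG2, 24 h dosing, ERRa-Gal4 chimera driving GAL4-UAS reporter. Readout: reporter mRNA via RT-PCR plus capillary electrophoresis (fluorescence). Positive direction vs DMSO control.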

[15] = target: X-box-binding protein 1 (Homo sapiens) (UniProt P17861); test: ATG_Xbp1_CIS: Attagene CIS-FACTORIAL HepG2 Assay for human X-box Binding Protein 1 (XBP1) (AID 2282972); details: HepG2 XBP1 cis-element reporter, Attagene multiplex; actives raise or lower the signal
Sequence of X-box-binding protein 1 (Homo sapiens) (P17861 whole entry, looked up): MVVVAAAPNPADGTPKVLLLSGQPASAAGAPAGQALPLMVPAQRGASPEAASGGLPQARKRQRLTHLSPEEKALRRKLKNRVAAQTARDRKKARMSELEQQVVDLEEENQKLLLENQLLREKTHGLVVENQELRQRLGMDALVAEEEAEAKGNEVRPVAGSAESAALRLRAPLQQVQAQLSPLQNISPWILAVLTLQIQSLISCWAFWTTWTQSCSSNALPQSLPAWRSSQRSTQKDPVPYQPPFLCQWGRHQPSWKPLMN
Outline: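 Changes in reporter transcript abundance, read by RT-PCR and capillary electrophoresis, reflect endogenous transcription factor activity. Transfected HepG2 cells received compound for 24 hours; DMSO defined baseline for bidirectional analysis.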

[16] = ATG_GAL4_TRANS: Attagene TRANS-FACTORIAL HepG2 Assay for GAL4 (Internal Marker) (AID 2282976; active = hit-call score of the fitted dose curve at least 0.9, where 1 is the maximum); details: HepG2 Attagene TRANS GAL4 internal marker reporter
Outline: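 RT-PCR/capillary electrophoresis readout of reporter mRNA. HepG2, transient MRTU transfection (GAL4-UAS reporters), 24 h compound exposure. Background-control endpoint, positive direction vs DMSO baseline.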

[17] = target: Glucocorticoid receptor (Homo sapiens) (UniProt P04150); test: ATG_GR_TRANS: Attagene TRANS-FACTORIAL HepG2 Assay for human Glucocorticoid Receptor (GR) (AID 2282978; active = hit-call score of the fitted dose curve at least 0.9, where 1 is the maximum;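 also: activators score as hits since higher reporter transcript over DMSO is fitted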); details: HepG2 Attagene TRANS GR reporter, mRNA transcription
Sequence of Glucocorticoid receptor (Homo sapiens) (P04150 whole entry, looked up, the tested form may be a part): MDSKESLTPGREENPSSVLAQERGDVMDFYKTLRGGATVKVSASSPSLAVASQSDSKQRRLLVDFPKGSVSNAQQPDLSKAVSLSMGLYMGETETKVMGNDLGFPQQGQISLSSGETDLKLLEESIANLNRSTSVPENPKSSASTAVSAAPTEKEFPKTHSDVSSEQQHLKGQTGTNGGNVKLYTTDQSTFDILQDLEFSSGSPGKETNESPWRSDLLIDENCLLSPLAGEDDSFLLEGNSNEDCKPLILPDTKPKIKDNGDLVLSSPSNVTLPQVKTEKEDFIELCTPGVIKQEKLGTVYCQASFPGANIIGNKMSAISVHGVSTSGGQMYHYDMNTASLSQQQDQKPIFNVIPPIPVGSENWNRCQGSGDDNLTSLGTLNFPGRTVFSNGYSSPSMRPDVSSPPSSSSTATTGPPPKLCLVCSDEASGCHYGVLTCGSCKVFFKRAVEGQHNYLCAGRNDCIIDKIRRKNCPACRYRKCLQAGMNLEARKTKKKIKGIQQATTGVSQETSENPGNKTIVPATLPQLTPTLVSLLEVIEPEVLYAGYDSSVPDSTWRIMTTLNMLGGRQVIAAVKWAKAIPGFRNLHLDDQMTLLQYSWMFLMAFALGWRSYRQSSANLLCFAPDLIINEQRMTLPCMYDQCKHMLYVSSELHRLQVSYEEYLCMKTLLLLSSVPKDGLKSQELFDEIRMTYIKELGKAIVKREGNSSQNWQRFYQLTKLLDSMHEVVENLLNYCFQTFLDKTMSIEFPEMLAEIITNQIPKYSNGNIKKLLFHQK
Outline: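 In this trans-factorial format, exogenous NR-GAL4 chimeric proteins in transfected HepG2 cells regulate GAL4-UAS reporter transcription. After 24 h treatment, reporter mRNA induction relative to DMSO is read by RT-PCR and capillary electrophoresis.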

[18] = target: Estrogen receptor (Homo sapiens) (UniProt P03372); test: ATG_ERa_TRANS: Attagene TRANS-FACTORIAL HepG2 Assay for human Estrogen Receptor alpha (ERa) (AID 2282970; active = hit-call score of the fitted dose curve at least 0.9, where 1 is the maximum); details: HepG2 Attagene TRANS ERa GAL4 reporter, mRNA
Sequence of Estrogen receptor (Homo sapiens) (P03372 whole entry, looked up, the tested form may be a part): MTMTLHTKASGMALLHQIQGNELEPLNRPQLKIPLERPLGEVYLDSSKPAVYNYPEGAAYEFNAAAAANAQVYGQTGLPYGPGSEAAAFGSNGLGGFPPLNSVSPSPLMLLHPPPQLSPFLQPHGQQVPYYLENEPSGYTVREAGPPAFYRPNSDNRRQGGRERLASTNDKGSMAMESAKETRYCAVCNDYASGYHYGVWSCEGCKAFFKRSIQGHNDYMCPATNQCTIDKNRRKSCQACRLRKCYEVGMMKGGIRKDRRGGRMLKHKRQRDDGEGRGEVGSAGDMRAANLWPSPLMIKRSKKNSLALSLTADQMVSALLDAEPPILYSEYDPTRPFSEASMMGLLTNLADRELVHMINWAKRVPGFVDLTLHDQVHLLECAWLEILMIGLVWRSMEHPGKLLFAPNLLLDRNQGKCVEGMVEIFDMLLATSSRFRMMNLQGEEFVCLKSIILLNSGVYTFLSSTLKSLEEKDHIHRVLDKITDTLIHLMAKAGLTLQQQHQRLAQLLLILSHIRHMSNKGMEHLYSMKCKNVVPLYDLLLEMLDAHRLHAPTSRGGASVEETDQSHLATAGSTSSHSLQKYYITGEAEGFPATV
Outline: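 Reporter mRNA induction after 24 hours, detected by fluorescent RT-PCR and capillary electrophoresis, gives the read-out. Cells are HepG2 transiently transfected with GAL4-UAS reporter transcription units responding to chimeric NR-Gal4. Activity is taken as gain of signal over DMSO baseline.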

[19] = ATG_M_19_TRANS: Attagene TRANS-FACTORIAL HepG2 Assay for M19 Transcription Factor (Internal Marker) (AID 2282974; active = hit-call score of the fitted dose curve at least 0.9, where 1 is the maximum); details: HepG2 Attagene TRANS-FACTORIAL M19 internal marker reporter
Outline: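 Cells: human HepG2, transiently transfected with multiplexed reporter transcription units. Exposure: 24 h. Detection: RT-PCR of reporter mRNA with capillary electrophoresis. Analysis: gain-of-signal vs DMSO.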

[20] = target: Estrogen-related receptor gamma (Homo sapiens) (UniProt P62508); test: ATG_ERRg_TRANS: Attagene TRANS-FACTORIAL HepG2 Assay for human Estrogen-Related Receptor gamma (ERRg) (AID 2282977; active = hit-call score of the fitted dose curve at least 0.9, where 1 is the maximum;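 also: hits increase reporter signal over DMSO so potencies reflect activators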); details: HepG2 Attagene TRANS reporter, ERRg transactivation
Sequence of Estrogen-related receptor gamma (Homo sapiens) (P62508 whole entry, looked up, the tested form may be a part): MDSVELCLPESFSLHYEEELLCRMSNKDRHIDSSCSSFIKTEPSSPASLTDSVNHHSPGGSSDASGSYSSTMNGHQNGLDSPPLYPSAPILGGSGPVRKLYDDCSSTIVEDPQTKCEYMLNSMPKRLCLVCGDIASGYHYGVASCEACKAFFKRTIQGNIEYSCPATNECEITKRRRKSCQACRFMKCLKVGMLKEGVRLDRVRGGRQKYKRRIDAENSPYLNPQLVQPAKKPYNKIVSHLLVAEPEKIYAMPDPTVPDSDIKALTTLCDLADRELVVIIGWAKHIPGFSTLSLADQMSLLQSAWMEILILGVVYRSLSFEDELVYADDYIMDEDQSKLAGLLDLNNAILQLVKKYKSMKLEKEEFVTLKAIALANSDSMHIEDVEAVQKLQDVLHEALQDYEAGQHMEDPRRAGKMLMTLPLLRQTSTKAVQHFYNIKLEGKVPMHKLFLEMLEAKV
Outline: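 Readout: fluorescent reporter-mRNA fragments resolved by capillary electrophoresis after RT-PCR and HpaI cut. Cells: transiently transfected HepG2 carrying GAL4-UAS reporters driven by exogenous NR-Gal4 chimeras, dosed 24 h. Activity fitted upward relative to DMSO baseline.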

Measured: AC50

O=C1c2ccccc2C(=O)c2c(O)c(O)cc(O)c21
inactive: [2] | [3] | [4] | [5] | [6] | [7] | [8] | [9] | [10] | [11] | [12] | [13] | [14] | [15] | [16] | [17]
active: [1] 26.6 µM

CCN(CCC#N)c1ccccc1
active: [1] 39.6 µM
inactive: [2] | [3] | [4] | [5] | [6] | [7] | [8] | [9] | [10] | [11] | [12] | [13] | [18] | [15] | [19] | [16]

CCOC(OCC)C(=O)c1ccccc1
inactive: [2] | [3] | [4] | [5] | [6] | [7] | [8] | [9] | [10] | [11] | [12] | [14] | [15] | [19] | [16] | [20] | [17]
active: [1] 36.8 µM | [18] 32.2 µM

FC(F)(F)N1C(F)(F)C(F)(F)OC(F)(F)C1(F)F
inactive: [1] | [2] | [3] | [4] | [5] | [6] | [7] | [8] | [9] | [10] | [11] | [12] | [18] | [15] | [16] | [17]

CC1=CC(=O)c2ccccc2C1=O
active: [1] 11.1 µM
inactive: [2] | [3] | [4] | [5] | [6] | [7] | [8] | [9] | [10] | [11] | [12] | [13] | [18] | [14] | [15] | [19]

CCCCCCOC(=O)c1ccc(O)cc1
inactive: [4] | [7] | [8] | [9] | [10] | [14]
active: [1] 13 µM | [2] 22.9 µM | [3] 51.2 µM | [5] 37.1 µM | [6] 33.4 µM | [11] 50.8 µM | [12] 49.9 µM | [18] 3.24 µM | [15] 54.6 µM

O=S(=O)(O)C(F)(F)C(F)(F)C(F)(F)C(F)(F)C(F)(F)C(F)(F)C(F)(F)C(F)(F)C(F)(F)C(F)(F)F
inactive: [2] | [3] | [4] | [5] | [6] | [7] | [8] | [9] | [10] | [12] | [18] | [14] | [15] | [16]
active: [1] 83.7 µM and 40.3 µM | [11] 132 µM and 31.7 µM

Clc1ccc(Nc2nnc(Cc3ccncc3)c3ccccc23)cc1
active: [1] 1.45 µM | [3] 15.8 µM | [8] 23.2 µM | [9] 11 µM | [10] 11.2 µM | [12] 7.35 µM
inactive: [2] | [4] | [5] | [6] | [7] | [11] | [18] | [15] | [19] | [17]
